Compounds with a hit are over-represented: about 4.2% of the library has one in this group of screens.
D1 ag – activates the human D1 dopamine receptor; P21728; HEK293 T-REx D1 cells, calcium flux, agonist mode; activation, % at 2 µM; AID 504660; 360,000 tested, 1% active; in the data active means activation above about 30%
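Tetracycline-induced HEK293 TREx D1 cells, force-coupled to calcium signalling, were dye-loaded with a no-wash calcium kit. Compound was pin-added after a 10 s baseline. Fluorescence was read kinetically at 1 cycle/s for 180 s, with calcium rises flagged as agonism.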
D1 antagonist – human D1 dopamine receptor antagonism; AID 504652; 360,000 tested, 3.2% active; P21728; HEK293 TREx D1 cells, calcium flux, dopamine EC80; hits give low values; activity change, negative = inhibition, % at 10 µM; in the data active means activity change below about -30%
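Allosteric or orthosteric antagonism assessed as attenuation of the calcium response to EC80 dopamine, added 180 s after compound, in induced HEK293 Trex D1 cells loaded with no-wash calcium dye.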
TRPV1 PAM – enhances activation of the human vanilloid receptor TRPV1 | TRPV1-expressing cells, Fluo-8 calcium influx, capsaicin EC20 potentiation | potentiation, % at 8.33 µM | 320,000 tested, 0.02% active; in the data active means potentiation above about 80%; inconclusive means between about 30% and that limit
Target sequence (Q8NER1 whole entry, looked up): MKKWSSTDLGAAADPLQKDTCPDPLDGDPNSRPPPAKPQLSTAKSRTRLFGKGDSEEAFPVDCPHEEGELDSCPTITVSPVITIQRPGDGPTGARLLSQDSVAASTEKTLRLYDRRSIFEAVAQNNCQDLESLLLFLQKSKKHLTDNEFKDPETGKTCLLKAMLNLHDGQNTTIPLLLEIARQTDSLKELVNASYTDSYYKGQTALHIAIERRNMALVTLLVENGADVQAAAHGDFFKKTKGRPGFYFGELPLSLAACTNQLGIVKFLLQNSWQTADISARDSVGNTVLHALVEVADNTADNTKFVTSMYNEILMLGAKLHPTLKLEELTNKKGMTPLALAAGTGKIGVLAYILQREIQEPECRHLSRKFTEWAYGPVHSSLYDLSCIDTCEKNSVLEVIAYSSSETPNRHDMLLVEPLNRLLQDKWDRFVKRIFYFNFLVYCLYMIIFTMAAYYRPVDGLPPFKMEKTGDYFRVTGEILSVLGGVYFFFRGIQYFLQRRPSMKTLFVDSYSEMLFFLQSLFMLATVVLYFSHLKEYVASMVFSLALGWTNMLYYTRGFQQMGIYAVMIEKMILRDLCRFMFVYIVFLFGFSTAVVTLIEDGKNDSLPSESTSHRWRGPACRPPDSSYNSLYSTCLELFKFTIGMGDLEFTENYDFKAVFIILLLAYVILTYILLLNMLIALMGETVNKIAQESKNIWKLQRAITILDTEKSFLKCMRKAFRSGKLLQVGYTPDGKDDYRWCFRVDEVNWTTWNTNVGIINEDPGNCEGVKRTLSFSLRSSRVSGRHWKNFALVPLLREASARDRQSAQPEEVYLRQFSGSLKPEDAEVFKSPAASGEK
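TRPV1-expressing cells were cultured overnight at 35.5C and loaded with Fluo-8 calcium dye for 40 to 90 min at room temperature. After a 10 s baseline, compound was added and calcium influx was read kinetically for 3 min (ex 480/em 520 nm).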
TRPV1 ag – activates the human vanilloid receptor TRPV1; activation, % at 8.33 µM; AID 540275; 320,000 tested, 0.19% active; TRPV1-expressing cells, Fluo-8 calcium influx, agonist mode; Q8NER1; in the data active means activation above about 80%; inconclusive means between about 30% and that limit
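Cells expressing TRPV1 were dye-loaded with Fluo-8 and read kinetically: 10 s baseline, 3 min after compound (agonist portion), then 2 min after EC20 capsaicin (allosteric enhancer portion). Calcium-bound dye fluorescence at 480/520 nm.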
D1 PAM – enhances dopamine response at the human D1 receptor. HEK293 TREx D1 cells, calcium flux, dopamine EC20 potentiation. potentiation, % at 10 µM. P21728. AID 504651. 360,000 tested, 0.036% active; in the data active means potentiation above about 30%
Hits are given with their value; . = inactive; ? = inconclusive; / = not tested or not shown; ! = not confirmed by another sample.

SMILES	D1 ag	D1 antagonist	TRPV1 PAM	TRPV1 ag	D1 PAM
O=S(=O)(c1ccc(F)cc1F)N1CCCN(c2ccc(C(F)(F)F)cn2)CC1	.	.	.	.	.
COc1ccc(-n2ccnc(NCc3cccs3)c2=O)cc1	.	-34	/	/	.
COc1ccc(-c2noc(CCCC(=O)NC3CCCCC3)n2)cc1OC	.	.	.	.	.
O=C(COC(=O)CSc1cc(Cl)ccc1Cl)Nc1ncc(C(F)(F)F)cc1Cl	.	-32	.	.	.
CC1CCN(S(=O)(=O)c2ccc3c(ccn3CC(=O)NCc3ccc(N(C)C)cc3)c2)CC1	.	.	/	/	.
CSc1ccccc1-n1nnnc1SCc1ccccc1	45.9	.	.	.	.
CC1CCCCC1NC(=O)C1CCC(CNS(=O)(=O)c2cccc3cccnc23)CC1 (stereo not given)	.	-37	.	.	.
CCN(CC)c1ccc(NC(=O)c2c(C)nn(-c3ccc(F)cc3)c2-n2cccc2)c(C)c1	.	.	/	/	.
Cc1cccn2c(=O)cc(COc3cccc(NC(=O)Nc4cccc(Cl)c4)c3)nc12	.	-59	/	/	.
COc1ccc(OC)c(NC(=O)C(=O)N/N=C/c2ccccc2[N+](=O)[O-])c1	.	-34	.	.	.
O=C(Nc1ccccn1)[C@@H]1CCC(=O)N1C(=O)OCc1ccccc1	.	-31	.	.	.
CCOC(=O)c1cc2n(c1/N=C/N(C)C)-c1ccccc1C2=O	90.2	.	.	?	.
CCN(CC(=O)Nc1c(F)cccc1F)C(=O)Cc1ccc2c(c1)OCCO2	.	.	.	.	.
O=C(Nc1ccc(CN2CCS(=O)(=O)CC2)cc1)c1ccc(C(F)(F)F)cc1	.	-46	.	.	.
CC1CCCN(CC(O)COCC2COc3ccccc3O2)C1 (stereo not given)	.	.	.	.	.
CCOCC(=O)N1CCN(c2ccc(F)cc2)CC1	.	.	.	.	.
COc1cc(NC(=O)Nc2cccc(-c3noc(C)n3)c2)cc(OC)c1OC	.	.	/	/	.
CCC(=O)N1CCc2cc(S(=O)(=O)NCCC(=O)NC(C)c3ccccc3)ccc21 (stereo not given)	.	.	/	/	.
CCc1ccc(/C=C2/SC(=S)N(CCC(=O)Nc3cccc(C(=O)O)c3)C2=O)cc1	68	.	.	.	.
CCC1CCCCN1S(=O)(=O)c1ccc(NC(=O)c2nc(S(C)(=O)=O)ncc2Cl)cc1 (stereo not given)	.	-34	.	.	.
O=C(Nc1ccc(F)c(F)c1)C1CCCN(S(=O)(=O)c2cccc3nonc23)C1 (stereo not given)	33!	.	.	.	.
Cc1ccc(Nc2cc(C)c3ccc(O)cc3n2)cc1C	33	.	.	.	.
Cc1cc(Br)cc(C)c1NC(=O)c1sc2ncn(Cc3cccc(F)c3)c(=O)c2c1C	.	.	/	/	.
COCCCNC(=O)CCCn1c(=O)c2ccccc2n(CC(=O)Nc2ccc(C)cc2Cl)c1=O	.	.	/	/	.
COc1ccc(NS(=O)(=O)c2ccc(OCC(=O)N3CCOCC3)cc2)cc1	.	.	.	.	.
SMILES	D1 ag	D1 antagonist	TRPV1 PAM	TRPV1 ag	D1 PAM
CCOC(=O)c1c(NC(=O)CSc2ncccn2)sc2c1CC(C)(C)NC2(C)C	.	.	.	.	.
COc1ccc(OCC(=O)NCCNC(=O)c2cccnc2)cc1	.	-32	.	.	/
O=C(COC(=O)c1ncc(Cl)c(Cl)c1Cl)NC(=O)c1ccccc1	.	.	.	.	.
COc1cccc(-n2c(SCC(=O)NCC3CCCO3)nc3c([nH]c4ccccc43)c2=O)c1 (stereo not given)	.	.	.	.	.
COc1cc(Nc2nc(SCC(=O)c3ccc(Br)cc3)nc3ccccc23)cc(OC)c1	.	.	/	/	.
COc1ccccc1N1CCN(S(=O)(=O)c2ccc(-c3coc(C)n3)cc2)CC1	.	.	/	/	.
CCOc1ccccc1CN1CCN(Cc2c[nH]c3ccccc23)CC1CCO (stereo not given)	.	.	.	.	.
Cc1ccc(C)c2[nH]c(=O)c(CN(CCN3CCCC3)C(=O)Nc3ccc(F)cc3)cc12	.	-36	.	.	.
CCCc1noc(-c2ccc(N3CCCCC3)c([N+](=O)[O-])c2)n1	.	.	/	/	.
Cc1ccccc1OCC(=O)OCC(=O)N1CCCc2ccccc21	.	.	.	.	.
COc1ccccc1CNC(=O)CSc1ncc2c(n1)-c1cc(Cl)ccc1N(Cc1ccccc1)S2(=O)=O	.	.	/	/	.
CCc1c(C2(O)CCCCC2)[nH]c2ncccc12	.	/	.	.	.
O=C(/C=C/c1cccs1)Nc1ccncc1	.	.	.	?	.
COc1cccc(CNS(=O)(=O)c2cc3c(cc2C)NC(=O)CO3)c1	.	-32.4	.	.	.
COC(=O)CCn1c(C)cc(C(=O)COc2ccccc2C(N)=O)c1C	.	-55.9	.	.	.
CC(C)NC(=O)CN1C(=O)c2cccnc2Sc2ccccc21	.	.	/	/	.
Cc1ccc2oc(=O)cc(CN3CCN(C/C=C/c4ccccc4)CC3)c2c1	.	.	.	.	.
Cc1cccc(-c2nnc(SCC#N)n2C)c1	.	.	.	.	.
CCOc1ccc(N2C(=O)C3CCCN3C2=O)cc1 (stereo not given)	.	.	.	.	.
O=C(NCCc1ccc(F)cc1)Nc1ccc([N+](=O)[O-])cc1	.	-49	.	?	.
Cc1ccc2cccc(NC(=O)c3ccc(-c4cccc(Cl)c4)o3)c2n1	.	.	/	/	.
CN(CC(=O)Nc1ccc(N2CCOCC2)cc1)C(=O)c1cccc(Cl)c1Cl	.	-36	.	.	.
COc1cc(CC(=O)OCC(=O)NCC(C)C)cc(OC)c1OC	.	-32.5	.	.	.
Cc1c2cnn(CC(=O)NC(C)C)c(=O)c2c(C)n1Cc1cccc(Cl)c1	.	-55	/	/	.
Cc1ccc(C)c(NC(=O)c2cc(S(=O)(=O)N3CCCCC3)ccc2N2CCOCC2)c1	.	.	.	.	.
SMILES	D1 ag	D1 antagonist	TRPV1 PAM	TRPV1 ag	D1 PAM
Cc1nn(C)cc1CNC(=O)C1C2CCC(C2)C1C(=O)O (stereo not given)	.	-32	.	.	.
O=C(Nc1ccc(C2SCCS2)cc1)c1ccccc1	.	.	.	86	.
CCS(=O)(=O)c1c(S(=O)(=O)CC)c2cc(C(C)(C)C)ccn2c1C(=O)c1ccc(F)cc1	.	.	/	/	.
O=C(N/C=C/c1ccccc1)c1ccccc1	.	.	.	83	.
O=C(NC1CC(=O)N(c2ccc(Cl)cc2)C1)c1cc2ccccc2o1 (stereo not given)	.	/	/	/	.
CCOc1ccc(CCNC(=O)C2=C(C)C(=O)OC23CCCCC3)cc1	.	.	/	/	.
Cc1ccc(-c2ccc(/C=C(\C#N)C(N)=S)n2C)cc1	.	-51	.	.	.
COc1ccc(NS(=O)(=O)c2cc3c(cc2C)NC(=O)CO3)c(OC)c1	.	-57.8!	?	.	.
Cc1ccc(NC(=O)Cn2nnc3ccccc3c2=O)cc1	.	.	.	.	.
CC(C)=CCC/C(C)=C/CC/C(C)=N/O	.	-32	.	.	.
